Measurements as given in PubChem BioAssay (Tox21).
Results filed as inconclusive are left out. A call without a number means that no potency is given here. The source made the active and inactive calls. The call rests on the fitted dose curve.

Test: p53 small molecule agonists, cell-based qHTS assay with rat liver microsomes (AID 1963578)
Settings: HCT-116 p53RE-bla, beta-lactamase ratio, 16 h; series mostly up to 66 µM
Excerpt: U.S. Tox21 Program National Center for Advancing Translational Sciences [NCATS] Division of Preclinical Innovation [DPI] U.S. Environmental Protection Agency [EPA] National Institutes of Environmental Health Sciences [NIEHS] National Toxicology Program [NTP] U.S. Food and Drug Administration [FDA] Tox21 Assay Overview: p53, a tumor suppressor protein, is activated following cellular insult, including DNA damage and other cellular stresses. The activation of p53 regulates cell fate by inducing DNA repair, cell cycle arrest, apoptosis, or cellular senescence. The activation of p53, therefore, is a good indicator of DNA damage and other cellular stresses. […] The activation of the reporter gene under culture conditions can be detected by fluorescence intensity. This cell line was used to screen the Tox21 10K compound library in the condition of presence of rat liver microsomes and to identify agonists that activate the p53 signaling pathway after in vitro metabolic activation (Ooka et al., Archive of Toxicology 96:1975-1987, 2022).
Tox21 Assay Protocol Summary: The p53RE-bla cells were dispensed at 4,000cells/3ul/well in 1536-well black-clear bottom plates. After the assay plates were incubated at 37 C, 5% CO2 incubator for 5 hours, 23 nL of compounds dissolved in DMSO, positive controls or DMSO only was transferred to the assay plate. Following compound addition, 3 uL of rat liver microsomes (Molecular Toxicology, Boone, NC) at final concentration of 0.5 mg/mL and 1uL of Beta-Nicotinamide adenine dinucleotide 2-phosphate (NADPH) at final concentration of 0.5 mg/mL were transferred to the assay plate. The plates were incubated at 37 C for 16 hours. 1 uL of LiveBLAzer detection mixture was added to each well and the plates were incubated at room temperature in the dark for 2 h.
In the case of CC1CCCC1, the Potency is reported as “inactive”. In the case of CC(Oc1cccc(Cl)c1)C(=O)O (stereo not given), the Potency is reported as “inactive”. In the case of Clc1ccc(C2(Cn3cncn3)CC(Br)CO2)c(Cl)c1 (stereo not given), the Potency is reported as “inactive”. With COC(=O)N(C(=O)N1COC2(C(=O)OC)Cc3cc(Cl)ccc3C2=N1)c1ccc(OC(F)(F)F)cc1 (stereo not given) the Potency was “inactive”. For [CH3][Hg][Cl], the Potency was “inactive”. With CCCOCC(=Nc1ccc(Cl)cc1C(F)(F)F)n1ccnc1 the Potency was “inactive”. In the case of CCOC(=O)NC(C)(C)Cc1ccc(Cl)cc1, the Potency is reported as “inactive”. For C[C@H](CN1CCOCC1)C(C(=O)N1CCCC1)(c1ccccc1)c1ccccc1, the Potency was “inactive”. With O=C(CCCCl)c1ccc(F)cc1 the Potency was “inactive”. For COc1ccc(C=O)cc1O, the Potency was “inactive”. In the case of N#CC(C#N)=NNc1cccc(Cl)c1, the Potency is reported as “inactive”. In the case of CCC(C)(C)C(=O)OC1=C(c2ccc(Cl)cc2Cl)C(=O)OC12CCCCC2, the Potency is reported as “inactive”. In the case of ClC(Br)Br, the Potency is reported as “inactive”. With CC1(C)CC/C(=C/c2ccc(Cl)cc2)C1(O)Cn1cncn1 (stereo not given) the Potency was “inactive”. For CCSC(C)CC1CC(=O)C(/C(CC)=N/OC/C=C/Cl)=C(O)C1 (stereo not given), the Potency was “inactive”. With CN(C)C(=O)Oc1cc(OC(=O)N(C)C)cc(C(O)CNC(C)(C)C)c1 (stereo not given) the Potency was “inactive”. For CC(c1ccc(O)cc1)(c1ccc(O)cc1)c1ccc(O)cc1, the Potency was “inactive”. In the case of COc1cccc2c1C(=O)c1c(O)c3c(c(O)c1C2=O)C[C@@](O)(C(=O)CO)CC3OC1CC(N2CCOC(OC)C2)C(O)C(C)O1 (stereo not given in full), the Potency is reported as “inactive”. For CCOc1cccc(C2(N3CCN(c4ccccc4)CC3)CCC(C)CC2)c1 (stereo not given), the Potency was “inactive”. In the case of O=C(O)CBr, the Potency is reported as “inactive”. With COC12CC[C@@]3(C[C@@H]1C(C)(O)C(C)(C)C)[C@H]1Cc4ccc(O)c5c4[C@@]3(CCN1CC1CC1)[C@H]2O5 (stereo not given in full) the Potency was “inactive”. In the case of CC(C)c1c(CN(C)C(C)Cc2ccccc2)n(C)n(-c2ccccc2)c1=O (stereo not given), the Potency is reported as “inactive”. With C=CCOC(=O)C(C)(C)OC(=O)c1cc(-n2c(=O)cc(C(F)(F)F)n(C)c2=O)ccc1Cl the Potency was “inactive”. In the case of CCSC(=O)Cl, the Potency is reported as “inactive”. With NS(=O)(=O)C(F)(F)C(F)(F)C(F)(F)C(F)(F)C(F)(F)C(F)(F)C(F)(F)C(F)(F)F the Potency was “inactive”. With CCN(CC)C(=O)[C@@H]1C=C2c3cccc4[nH]cc(c34)C[C@H]2N(C)C1 the Potency was “inactive”. In the case of Cc1ccc([N+](=O)[O-])[c]2c1[O][Hg]2, the Potency is reported as “inactive”. For c1coc(-c2nc3ccccc3[nH]2)c1, the Potency was “inactive”. For SCc1ccco1, the Potency was “inactive”. With CCC(C)(NC(=O)c1cc(Cl)c(C)c(Cl)c1)C(=O)CCl (stereo not given) the Potency was “inactive”. With O=S(=O)(C(Cl)(Cl)Cl)C(Cl)(Cl)Cl the Potency was “inactive”. With CC(Cc1ccc(C(C)(C)C)cc1)CN1C[C@@H](C)O[C@@H](C)C1 (stereo not given in full) the Potency was “inactive”. For O=[N+]([O-])c1cc([N+](=O)[O-])c2ccccc2c1, the Potency was “inactive”. In the case of CC(C)NCC(O)c1ccccc1Cl (stereo not given), the Potency is reported as “inactive”. With NC1CCC(CC2CCC(N)CC2)CC1 (stereo not given) the Potency was “inactive”. With CCC[N+](CCC)(CCC)CCC the Potency was “inactive”. With ClC1=C(Cl)[C@]2(Cl)[C@H]3[C@H]([C@H]4C=C[C@H]3C4)[C@@]1(Cl)C2(Cl)Cl the Potency was “inactive”. With c1cc[c]([Hg][c]2ccccc2)cc1 the Potency was “inactive”. With CCOC(=O)/C=C(C)/C=C/C[C@@H](C)CCCC(C)C the Potency was “inactive”. For CC(=O)C(Cl)(Cl)Cl, the Potency was “inactive”.
